The values that follow come from PubChem BioAssay AID1851 (National Center for Advancing Translational Sciences (NCATS), 2009).

About 4,000 (25%) of roughly 16,000 compounds were called active. Roughly 26% stayed inconclusive and do not appear here. These entries were drawn from the full list. Values without a mark were called inactive. The call rests on the fitted dose curve; in most records, active means well fitted curve in the direction sought with a large enough effect; inconclusive means small, poorly fitted or top-dose-only effect, or effect the other way; inactive means no such curve, though single readings can be large or run the other way.
On the % scale 0 is the no-effect control and ±100 the full control effect.

For the assay, the target named is Cytochrome P450 2C9 (Homo sapiens) (UniProt P11712). As to the kind of experiment: Cytochrome panel assay with activity outcomes. Particulars: recombinant CYP, pro-luciferin dealkylation, luminescence, p450-cyp2c9; series mostly up to 57.1 µM.
Cytochrome P450 2C9 (Homo sapiens), sequence (P11712 whole entry, looked up): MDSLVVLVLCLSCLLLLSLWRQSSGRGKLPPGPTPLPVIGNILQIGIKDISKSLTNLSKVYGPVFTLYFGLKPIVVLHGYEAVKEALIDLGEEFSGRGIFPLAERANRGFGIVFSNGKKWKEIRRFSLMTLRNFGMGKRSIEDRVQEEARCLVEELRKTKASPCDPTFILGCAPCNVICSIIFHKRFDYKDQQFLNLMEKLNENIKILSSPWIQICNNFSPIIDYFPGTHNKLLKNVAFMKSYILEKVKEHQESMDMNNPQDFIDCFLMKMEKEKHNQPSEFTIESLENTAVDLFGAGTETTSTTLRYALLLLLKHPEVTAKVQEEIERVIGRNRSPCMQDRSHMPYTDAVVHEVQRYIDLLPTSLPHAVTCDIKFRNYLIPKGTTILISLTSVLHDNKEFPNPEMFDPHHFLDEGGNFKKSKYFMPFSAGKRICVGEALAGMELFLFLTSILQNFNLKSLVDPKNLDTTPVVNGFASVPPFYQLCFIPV
For the compound `CN(C)c1ccc(-c2nc(NCCN3CCOCC3)c3ccccc3n2)cc1`, the activity, negative = inhibition is 10.3% [at 2.29 µM].

As for `Cc1ccccc1-c1nccc(NCc2cccnc2)n1`, the activity, negative = inhibition is -17.5% [at 2.29 µM].

Regarding `O=C(O)Cc1c(O)ccc2ccccc12`, the activity, negative = inhibition was -24.2% [at 11.4 µM].

A word on the AC50: it is the concentration at which the activity in the assay is half-maximal. For `COc1cc2cc3c(N)c(C(=O)Nc4sc(C)c(C)c4C#N)sc3nc2cc1OC`, the AC50 result was “inactive”.

As for `COc1cc(-c2nc3ccccn3c2/N=C/c2ccccc2)ccc1O`, the AC50 was 14.1 µM (active).

For the compound `CC(=O)/C=C/c1ccc2ccccc2n1`, the AC50 entry is “inactive”.

As for `CN(C)c1cc(-c2cccc(NS(C)(=O)=O)c2)ncn1`, the activity, negative = inhibition is 16.1% [at 2.29 µM].

`O=c1cc(-c2ccccc2)[nH]c2nc(Cl)ccc12`: the AC50 result was “inactive”.

`CNc1ncnc2ccc(-c3ccccc3OC)cc12`: the activity, negative = inhibition is 2.7% [at 2.29 µM].

Take `O=C1CCc2cc(OCCCCc3nnnn3C3CCCCC3)ccc2N1`: the AC50 entry was “inactive”.

For `Cn1c(=O)c(-c2ccc(F)cc2)nc2cnc(N3CCOCC3)nc21`, the AC50 result was “inactive”.

With `Cc1sc2ncn(CC(=O)NCCCC(=O)N3CCN(c4ncccn4)CC3)c(=O)c2c1C`, the AC50 is 11.2 µM (active).

For the compound `C(/C=C/c1ccco1)=N/N1CCN(c2ccccc2)CC1`, the AC50 result was “inactive”.

With `C/C(CCN1CCc2nc(-c3ccccc3)c(-c3ccccc3)cc2C1)=N\O[C@@H](C)CN1CCCCc2nc(C)c(C)cc21`, the activity, negative = inhibition was 2.2% [at 11.4 µM].

As to `N#C/C(=C(/O)CN1CCCCC1)c1nc(-c2ccc(Cl)cc2)cs1`, the AC50 result is “inactive”.

As to `CCC(C(=O)Nc1cccc(C(F)(F)F)c1)c1ccccc1` (configuration not stated), the concentration at half-maximal activity (AC50) is 2.82 µM (active).

As to `COC(=O)[C@]1(C)CCC(c2ccc(C)cc2)=C(CC(=O)O)C1`, the activity, negative = inhibition was 3.21% [at 11.4 µM].

In the case of `Cc1cc2c(nc1C)CCCCN2C[C@H](C)O/N=C\[C@@H](C)[C@H](OCc1ccccc1)C(C)C`, the activity, negative = inhibition was -8.65% [at 11.4 µM].

As to `N=C(N)S[C@H]1c2ccccc2-c2cc([N+](=O)[O-])ccc21`, the activity, negative = inhibition is -26% [at 11.4 µM].

Regarding `O=C(O)c1ccc(S(=O)(=O)N=Nc2c(O)[nH]c3ccccc23)cc1`, the activity, negative = inhibition is 3.79% [at 11.4 µM].

As to `O=C(CSCc1ccccc1Cl)NNC(=S)Nc1ccccc1`, the concentration at half-maximal activity (AC50) was 2.51 µM (active).

As to `O=S(=O)(c1ccccc1)N1CCC2(CCCN(C(c3ccccc3)c3ccccc3)C2)CC1`, the AC50 entry is “inactive”.

As to `COc1cccc(-c2cc(NCc3cnc(C)cn3)ncn2)c1`, the activity, negative = inhibition is 6.07% [at 2.29 µM].

Regarding `O=C(NCCC[N+]1=CC=N[C@H]1c1ccccc1)N1CCCc2nc(-c3ccc(Br)cc3)ccc21`, the activity, negative = inhibition was -48.1% [at 11.4 µM].

In the case of `CCNc1ncc2nc(-c3cccs3)c(=O)n(CCc3ccccc3)c2n1`, the AC50 entry is “inactive”.

On to `O=c1cnc2cnc(Oc3cccc(Cl)c3)nc2n1Cc1ccc(F)cc1`, for which the AC50 is 7.94 µM (active).

Take `CCCCCOc1ccc(OC(=O)c2ccncc2)cc1`: the AC50 is 2.82 µM (active).

In the case of `COC(=O)c1cccc(NC(=O)Nc2ccc(Cl)c(Cl)c2)c1`, the AC50 was 2.51 µM (active).

Regarding `Oc1oc(-c2ccccc2)nc1C=Nc1ccccc1`, the AC50 is 8.91 µM (active).

Turning to `O=C(Nc1ccc(Br)cc1)c1ccc(CSC2=NCCS2)cc1`, the AC50 was 7.08 µM (active).

On to `Cn1cc(-c2nc3cncnc3n(-c3ccccc3)c2=O)c2ccccc21`, for which the AC50 result was “inactive”.

As to `N#Cc1sc2nc(-c3cccs3)cc(-c3ccc(Cl)cc3)c2c1N`, the AC50 was 4.47 µM (active).

Take `Clc1ccc2[nH]cc(-c3nnnn3-c3ccccc3)c2c1`: the AC50 was 5.01 µM (active).

On to `Cc1ccc2c(c1)/C(=N/OC(=O)c1ccc(F)cc1)CCS2`, for which the AC50 result is “inactive”.

Consider `C[C@@]12CCC(=O)C=C1CC[C@H]1[C@@H]2[C@@H](O)C[C@]2(C)[C@@H]1CC[C@@]2(O)C(=O)CO`, for which the activity, negative = inhibition is -3.75% [at 11.4 µM].

As to `COc1ccc(NC(=O)N2CC[C@@]3(CCCN(C(=O)c4cccn4C)C3)C2)cc1`, the AC50 result was “inactive”.

Turning to `CC(C)(C)C(=O)Nc1cccc(-c2nc3ccccc3c(=O)o2)c1`, the AC50 was 12.6 µM (active).

As to `CC(C)(C)NC(=O)CSC(=Nc1ccc(F)cc1)NC#N`, the AC50 is 12.6 µM (active).

Consider `COc1ccc2nc(NCN3C(=O)c4ccccc4C3=O)sc2c1`, for which the activity, negative = inhibition was -14.8% [at 11.4 µM].

On to `CCOc1ccc2ccccc2c1C(=O)N[C@@H]1C(=O)N2[C@@H]1SC(C)(C)[C@@H]2C(=O)O`, for which the AC50 result was “inactive”.

For `Cc1c(NC(=O)CSc2nnc3c4ccccc4n(CCc4ccccc4)c3n2)c(=O)n(-c2ccccc2)n1C`, the AC50 was 0.708 µM (active).

Consider `CO[C@H]1C[C@@H](O[C@@H]2[C@H](C)[C@H](O[C@@H]3O[C@@H](C)C[C@@H](N(C)C)[C@@H]3O)[C@H](C)C[C@]3(CO3)C(=O)[C@H](C)[C@H](O)[C@H](C)[C@H](C)OC(=O)[C@@H]2C)O[C@@H](C)[C@H]1O`, for which the AC50 entry is “inactive”.

As to `CC(C)NCCOCCSc1ccc(Cl)cc1`, the AC50 entry was “inactive”.

As to `Cc1cc(-c2cc(-c3ccc(Cl)cc3)nc(N)c2C#N)co1`, the AC50 is 11.2 µM (active).

For `CCN(CC)[C@@H](C)CN1c2ccccc2Sc2ccccc21`, the AC50 result is “inactive”.

With `O=c1n(CCCN2CCN(c3cccc(Cl)c3)CC2)nc2ccccn12`, the AC50 result was “inactive”.

Take `O=C(O)[C@@H]1[C@@H](C(=O)Nc2ncccn2)[C@@H]2C=C[C@@H]1O2`: the activity, negative = inhibition is 2.98% [at 11.4 µM].

Turning to `Cn1c2c(c(=O)n(C)c1=O)[C@@H]1c3c(ccc4ccccc34)OC[C@@H]1CO2`, the AC50 is 12.6 µM (active).

In the case of `COc1ccc(Br)c2c1C[C@H](C(=O)O)CC2`, the activity, negative = inhibition is -27.4% [at 11.4 µM].

Consider `C[C@]1(O)CC[C@H]2[C@H]3CC=C4N5CCN=C5CC[C@@]4(C)[C@H]3CC[C@@]21C`, for which the activity, negative = inhibition is -4.16% [at 11.4 µM].

Consider `Cl/C(=C\n1cncn1)c1ccc(Cl)cc1Cl`, for which the AC50 result is “inactive”.

Take `CNc1c2c(nn1C)CCCC2`: the AC50 entry was “inactive”.

Take `COc1cc(-c2nnc(SC/C=C/c3ccccc3)n2N)cc(OC)c1OC`: the AC50 result is “inactive”.

As to `CS(=O)(=O)Nc1cccc(-c2nc(N3CCNCC3)c3ccccc3n2)c1`, the activity, negative = inhibition is -1.92% [at 2.29 µM].

Regarding `COC(=O)[C@@]1(Cc2ccccc2)[C@@H]2C(=CC(=O)[C@H]2CC(=O)C(=O)N(C)C)CN1C(=O)c1ccccc1`, the AC50 result is “inactive”.

For `CCn1c(SCC(=O)Nc2sc3c(c2C#N)CCC(C(C)(C)C)C3)nnc1-c1ccco1` (configuration not stated), the half-maximal activity concentration (AC50) is 8.91 µM (active).

With `CC(=O)NS(=O)(=O)c1ccc(NC(=S)NC(=O)C(C)(C)C)cc1`, the AC50 result is “inactive”.

`Cc1ccccc1-c1ccc2ncnc(N3CCN(C)CC3)c2c1`: the activity, negative = inhibition was 20.6% [at 2.29 µM].

Regarding `CCCNC(=O)OC[C@@H]1O[C@H](CCO/N=C(\C)CCN2CCc3nc(-c4ccccc4)c(-c4ccccc4)cc3C2)C=C[C@@H]1Oc1ccc(OC)cc1`, the AC50 was 2 µM (active).

Regarding `O=C(c1ccc(Cl)cc1)N1CCCC(c2ccccc2)=N1`, the AC50 is 10 µM (active).

With `Cc1[nH]c2c(C)cccc2c1CCNC(=O)c1ccc2c(c1[N+](=O)[O-])C(=O)c1ccccc1C2=O`, the AC50 is 1.12 µM (active).

Turning to `Cc1ccc(NC(=O)Nc2nc(-c3ccc(C)s3)cs2)cc1`, the half-maximal activity concentration (AC50) is 3.55 µM (active).

With `Cc1cc(C)nc(Nc2n[nH]c(-c3cccc4ccccc34)n2)n1`, the AC50 result was “inactive”.

`CC(=O)[C@H]([C@@H](c1ccccc1)N1CCOCC1)N1CCOCC1`: the activity, negative = inhibition is -15.9% [at 11.4 µM].

For the compound `O=C(c1ccco1)N(CCC(c1ccccc1)c1ccco1)Cc1ccco1` (configuration not stated), the AC50 is 2.24 µM (active).

For the compound `CC[C@H](CN(C)C)C(=O)c1ccco1`, the activity, negative = inhibition was 0.0002% [at 11.4 µM].

Turning to `NC(=O)NC(=O)Nc1ccccc1Cl`, the AC50 result was “inactive”.

For `CCCCc1ccc2nc(NC(=O)OC)[nH]c2c1`, the AC50 entry is “inactive”.

On to `Cc1cc(NC(=O)C2CCCC2)n(-c2nc3ccccc3[nH]2)n1`, for which the AC50 is 3.98 µM (active).

On to `O=c1c(-c2ccccc2)nc2cncnc2n1C1CC1`, for which the AC50 entry was “inactive”.

Take `CCCCCc1nc2c(=O)[nH]c3ccccc3c2o1`: the AC50 result is “inactive”.

`COC(=O)c1c(-n2c(C)cc(C=O)c2C)sc2c1CCCC2`: the AC50 is 1.12 µM (active).

As to `COc1ccccc1CNc1ncnc2ccc(-c3cccc(C#N)c3)cc12`, the activity, negative = inhibition is -23.5% [at 2.29 µM].

`CCC1(c2ccccc2)C(=O)NCNC1=O`: the AC50 result was “inactive”.

As for `Oc1ccc(C2Nc3cccc4cccc(c34)N2)c(O)c1`, the AC50 was 14.1 µM (active).

For the compound `Cc1ccc(NC(=O)NNC(=O)Cn2nc(-c3ccccc3)c(-c3ccccc3)c(C#N)c2=O)cc1`, the AC50 was 3.16 µM (active).

For the compound `O=C1C(C2=NC(C(=O)O)C3C(=O)N(c4ccc(Cl)cc4)C(=O)C23)=C(O)c2ccccc21` (configuration not stated), the AC50 entry was “inactive”.

Turning to `COc1ccc(-c2cc(C3CCN(c4cc(Cl)nc(N)n4)CC3)[nH]n2)cc1`, the AC50 was 14.1 µM (active).

Regarding `Cc1ccccc1-c1nccc(NCCN2CCOCC2)n1`, the activity, negative = inhibition is 15.8% [at 2.29 µM].

On to `CCCCc1ccc(NC(=S)NCc2cccs2)cc1`, for which the AC50 was 12.6 µM (active).

Turning to `COc1ccc(C(=O)NNC(=S)NC(=O)c2ccco2)cc1`, the concentration at half-maximal activity (AC50) is 7.08 µM (active).

As for `Cn1cccc1C(=O)N1CCC2(CCN(Cc3ccccc3)CC2)CC1`, the AC50 result is “inactive”.

Consider `CCN(CC)C(=O)C1CC(=O)N(c2ccc(OC)cc2)C1c1ccc(OC)cc1` (configuration not stated), for which the AC50 result is “inactive”.

Regarding `Fc1cccc(C2NC(=S)NC3=C2N2CCC3CC2)c1` (configuration not stated), the AC50 result is “inactive”.

Turning to `O=C(CSc1nc2ccccc2o1)Nc1ccccc1N1CCCCCC1`, the AC50 was 12.6 µM (active).

With `CC1(C)Cc2c(sc3c2C(=O)N(c2ccccc2)C2=NCCN23)CS1`, the AC50 result is “inactive”.

In the case of `COc1ccc(Cc2nnc(NC(=O)c3ccco3)s2)cc1`, the AC50 was 2.82 µM (active).

As for `N=c1nc(N)nc(N)n1-c1ccc(S(N)(=O)=O)cc1`, the activity, negative = inhibition was -1.26% [at 11.4 µM].

Regarding `Cc1ccc(NC(=O)/C(=C\c2ccc3c(c2)OCO3)NC(=O)c2ccco2)cc1`, the AC50 is 3.55 µM (active).

With `CCn1c(-c2ccccc2Cl)nn(CC(=O)Nc2ccc(OC)cc2)c1=S`, the AC50 was 2.24 µM (active).

In the case of `N[C@@H](CSC(=O)c1ccccc1)C(=O)O`, the activity, negative = inhibition was 18.3% [at 11.4 µM].

Take `C[C@H]1COC(=O)[C@H]2CCCN2C(=O)[C@@H](C)COC(=O)[C@H](Cc2ccccc2)NC1=O`: the activity, negative = inhibition was 13.4% [at 11.4 µM].

Turning to `COc1ccc(N2C(=O)c3ccccc3NC2c2ccc(OC)c(CSc3ccccn3)c2)cc1` (configuration not stated), the AC50 is 1.12 µM (active).

With `FC(F)(F)c1ccccc1-c1cc(NCc2cccs2)ncn1`, the activity, negative = inhibition was -6.83% [at 2.29 µM].

With `CN1CCC(n2[nH]c(-c3ccccc3)c(Cc3ccccc3)c2=O)CC1`, the activity, negative = inhibition is 0.284% [at 11.4 µM].

Take `CN(C)C(=N)N=C(N)N`: the AC50 result was “inactive”.

`Cc1ccc(OCC(=O)Nc2ccc(S(=O)(=O)Nc3onc(C)c3C)cc2)cc1`: the AC50 was 17.8 µM (active).
